The record followed here is publication PMC7862700, “An all-to-all approach to the identification of sequence-specific readers for epigenetic DNA modifications on cytosine”.

Assay in all cases: DAPPL (digital affinity profiling via proximity ligation, sequencing); 10 mM Tris-HCl pH 7.5, 50 mM NaCl, 1 mM DTT, 4% glycerol, room temperature, 30 min; GST-TFs on glutathione beads, 16-mer random dsDNA library, 0.1% formaldehyde crosslink after washing; high values mean tight binding
For assay [1], the target named is T1, FLI1 (Homo sapiens, UniProt Q01543 1-452).
T1 sequence: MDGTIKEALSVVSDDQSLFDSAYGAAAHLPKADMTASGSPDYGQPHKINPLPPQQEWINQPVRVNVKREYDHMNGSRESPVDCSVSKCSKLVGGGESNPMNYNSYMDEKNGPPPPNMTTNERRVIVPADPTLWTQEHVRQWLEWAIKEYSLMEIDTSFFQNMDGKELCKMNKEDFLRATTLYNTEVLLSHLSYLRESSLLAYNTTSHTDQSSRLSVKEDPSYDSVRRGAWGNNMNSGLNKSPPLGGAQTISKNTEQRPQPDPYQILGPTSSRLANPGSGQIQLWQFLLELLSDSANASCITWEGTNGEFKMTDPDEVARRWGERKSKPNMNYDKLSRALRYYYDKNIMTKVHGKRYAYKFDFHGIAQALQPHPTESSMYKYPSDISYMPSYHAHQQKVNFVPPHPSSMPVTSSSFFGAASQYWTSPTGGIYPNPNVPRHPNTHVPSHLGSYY
The settings on record: protein: recombinant; tags: N-terminal GST; dsDNA, one strand shown. In outline: (§1)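 After expression in yeast as GST fusions, human transcription factors were bound to glutathione beads, DNA-barcoded and mixed with a tag-only sample. The pools were incubated with 200 nmole of a 16-mer random double-stranded DNA library in Tris/NaCl/DTT/glycerol buffer (30 min, room temperature), washed and crosslinked with 0.1% formaldehyde. Proximity ligation with BsaI/T4 ligase ran for 1 h at 37 °C, before PCR amplification and sequencing on an Illumina NextSeq500. Binding signal is a hexamer's read frequency for a factor divided by its frequency for the tag-only sample.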

For assay [2], the target named is T2, ELK1 (Homo sapiens, UniProt P19419 1-428).
T2 sequence: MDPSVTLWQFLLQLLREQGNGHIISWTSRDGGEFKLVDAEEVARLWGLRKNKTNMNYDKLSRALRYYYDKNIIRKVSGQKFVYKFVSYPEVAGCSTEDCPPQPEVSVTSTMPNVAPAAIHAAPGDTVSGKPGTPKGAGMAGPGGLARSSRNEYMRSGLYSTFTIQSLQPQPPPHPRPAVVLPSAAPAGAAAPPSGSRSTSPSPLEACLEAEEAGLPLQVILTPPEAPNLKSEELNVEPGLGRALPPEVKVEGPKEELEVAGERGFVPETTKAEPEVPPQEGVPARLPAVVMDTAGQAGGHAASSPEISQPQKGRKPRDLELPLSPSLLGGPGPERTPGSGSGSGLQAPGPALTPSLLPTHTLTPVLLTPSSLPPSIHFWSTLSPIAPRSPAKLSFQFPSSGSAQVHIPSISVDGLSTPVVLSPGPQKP
The settings on record: protein: recombinant; tags: N-terminal GST; dsDNA, one strand shown. In short, it runs like this:
as §1

Assay [3] addresses T3, GABPA (Homo sapiens, UniProt Q06546 1-454).
T3 sequence: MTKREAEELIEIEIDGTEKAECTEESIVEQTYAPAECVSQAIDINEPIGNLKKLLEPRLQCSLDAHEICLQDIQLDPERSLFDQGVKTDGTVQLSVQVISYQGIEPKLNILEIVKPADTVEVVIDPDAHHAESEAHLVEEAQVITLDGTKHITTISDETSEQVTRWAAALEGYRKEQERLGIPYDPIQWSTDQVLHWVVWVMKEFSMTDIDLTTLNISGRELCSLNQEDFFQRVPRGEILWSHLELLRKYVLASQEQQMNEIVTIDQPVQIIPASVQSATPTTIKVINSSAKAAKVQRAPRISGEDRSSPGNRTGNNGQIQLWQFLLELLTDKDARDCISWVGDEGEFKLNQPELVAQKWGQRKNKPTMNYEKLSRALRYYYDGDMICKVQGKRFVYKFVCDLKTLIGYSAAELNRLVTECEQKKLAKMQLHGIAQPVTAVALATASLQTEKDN
As to conditions: protein: recombinant; tags: N-terminal GST; dsDNA, one strand shown. In short, it runs like this:
as §1

The target in assay [4] is T4, ERG (Homo sapiens, UniProt P11308 1-479).
T4 sequence: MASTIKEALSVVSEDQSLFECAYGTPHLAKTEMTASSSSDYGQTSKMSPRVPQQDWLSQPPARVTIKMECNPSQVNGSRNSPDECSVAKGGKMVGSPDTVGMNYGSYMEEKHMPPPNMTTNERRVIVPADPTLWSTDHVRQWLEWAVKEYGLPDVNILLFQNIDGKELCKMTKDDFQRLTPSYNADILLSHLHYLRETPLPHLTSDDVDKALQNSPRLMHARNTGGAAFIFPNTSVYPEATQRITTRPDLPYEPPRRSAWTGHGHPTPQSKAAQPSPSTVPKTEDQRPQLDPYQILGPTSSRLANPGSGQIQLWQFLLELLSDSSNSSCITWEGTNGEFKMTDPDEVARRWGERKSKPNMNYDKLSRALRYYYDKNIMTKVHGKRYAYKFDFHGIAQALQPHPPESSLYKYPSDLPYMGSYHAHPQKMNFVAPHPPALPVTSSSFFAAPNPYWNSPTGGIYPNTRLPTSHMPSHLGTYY
As to conditions: protein: recombinant; tags: N-terminal GST; dsDNA, one strand shown. In short, it runs like this: as §1

The target in assay [5] is ELF1 (Homo sapiens, UniProt P32519 1-619). The settings on record: protein: recombinant; tags: N-terminal GST; dsDNA, one strand shown. In short, it runs like this: as §1
In assay [6] the target is T5, EHF (Homo sapiens, UniProt Q9NZC4 1-300).
T5 sequence: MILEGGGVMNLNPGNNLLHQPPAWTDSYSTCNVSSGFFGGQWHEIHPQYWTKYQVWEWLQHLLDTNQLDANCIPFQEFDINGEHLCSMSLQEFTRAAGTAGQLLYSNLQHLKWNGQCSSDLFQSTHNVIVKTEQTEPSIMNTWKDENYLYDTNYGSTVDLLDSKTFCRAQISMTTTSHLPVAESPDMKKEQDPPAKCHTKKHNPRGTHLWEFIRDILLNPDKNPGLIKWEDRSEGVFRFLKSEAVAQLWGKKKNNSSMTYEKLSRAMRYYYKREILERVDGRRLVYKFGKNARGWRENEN
As to conditions: protein: recombinant; tags: N-terminal GST; dsDNA, one strand shown. In outline:
as §1

Assay [7] concerns the target SPI1 (Homo sapiens, UniProt P17947 1-270). As to conditions: protein: recombinant; tags: N-terminal GST; dsDNA, one strand shown. In outline: as §1
The target of assay [8] is SPIB (Homo sapiens, UniProt Q01892 1-262). As to conditions: protein: recombinant; tags: N-terminal GST; dsDNA, one strand shown. In outline:
as §1

Assay [9] has as its target T6, ELK3 (Homo sapiens, UniProt P41970 1-407).
T6 sequence: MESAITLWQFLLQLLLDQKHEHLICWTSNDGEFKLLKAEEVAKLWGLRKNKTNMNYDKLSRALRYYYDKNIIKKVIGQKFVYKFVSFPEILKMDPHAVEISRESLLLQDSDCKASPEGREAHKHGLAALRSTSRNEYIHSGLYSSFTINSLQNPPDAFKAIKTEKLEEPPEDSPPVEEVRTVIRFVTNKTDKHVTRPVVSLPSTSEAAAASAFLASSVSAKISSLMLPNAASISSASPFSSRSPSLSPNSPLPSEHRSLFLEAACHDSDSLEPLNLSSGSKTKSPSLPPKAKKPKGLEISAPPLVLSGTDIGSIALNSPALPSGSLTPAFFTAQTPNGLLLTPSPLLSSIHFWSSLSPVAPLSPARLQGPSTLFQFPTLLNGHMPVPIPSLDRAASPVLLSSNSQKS
As to conditions: protein: recombinant; tags: N-terminal GST; dsDNA, one strand shown. In outline: as §1

Assay [10] concerns the target T7, FEV (Homo sapiens, UniProt Q99581 1-238).
T7 sequence: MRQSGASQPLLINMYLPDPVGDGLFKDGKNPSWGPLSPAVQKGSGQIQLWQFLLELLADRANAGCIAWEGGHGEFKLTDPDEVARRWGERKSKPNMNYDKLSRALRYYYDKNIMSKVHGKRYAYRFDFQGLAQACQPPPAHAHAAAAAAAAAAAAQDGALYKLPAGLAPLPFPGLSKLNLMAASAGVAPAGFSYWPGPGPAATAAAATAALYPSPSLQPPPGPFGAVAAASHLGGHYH
The settings on record: protein: recombinant; tags: N-terminal GST; dsDNA, one strand shown. In outline: as §1

Assay [11] addresses ETV5 (Homo sapiens, UniProt P41161 1-510). As to conditions: protein: recombinant; tags: N-terminal GST; dsDNA, one strand shown. In short, it runs like this:
as §1

Assay [12] deals with HSF1 (Homo sapiens, UniProt Q00613 1-529). The settings on record: protein: recombinant; tags: N-terminal GST; chain copies: 3; dsDNA, one strand shown. In short, it runs like this:
as §1

Assay [13] has as its target T8, SPIC (Homo sapiens, UniProt Q8N5J4 1-248).
T8 sequence: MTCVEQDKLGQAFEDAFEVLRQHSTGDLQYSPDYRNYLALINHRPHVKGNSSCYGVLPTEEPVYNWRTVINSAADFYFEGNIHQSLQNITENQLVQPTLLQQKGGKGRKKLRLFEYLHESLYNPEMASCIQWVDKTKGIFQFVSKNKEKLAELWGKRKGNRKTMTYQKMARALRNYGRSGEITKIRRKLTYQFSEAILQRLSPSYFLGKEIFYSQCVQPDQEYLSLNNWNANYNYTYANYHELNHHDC
The settings on record: protein: recombinant; tags: N-terminal GST; dsDNA, one strand shown. In outline: as §1

Assay [14] has as its target ELF4 (Homo sapiens, UniProt Q99607 1-663). As to conditions: protein: recombinant; tags: N-terminal GST; dsDNA, one strand shown. In outline: as §1
Assay [15] has as its target T9, ELK4 (Homo sapiens, UniProt P28324-2 1-405).
T9 sequence: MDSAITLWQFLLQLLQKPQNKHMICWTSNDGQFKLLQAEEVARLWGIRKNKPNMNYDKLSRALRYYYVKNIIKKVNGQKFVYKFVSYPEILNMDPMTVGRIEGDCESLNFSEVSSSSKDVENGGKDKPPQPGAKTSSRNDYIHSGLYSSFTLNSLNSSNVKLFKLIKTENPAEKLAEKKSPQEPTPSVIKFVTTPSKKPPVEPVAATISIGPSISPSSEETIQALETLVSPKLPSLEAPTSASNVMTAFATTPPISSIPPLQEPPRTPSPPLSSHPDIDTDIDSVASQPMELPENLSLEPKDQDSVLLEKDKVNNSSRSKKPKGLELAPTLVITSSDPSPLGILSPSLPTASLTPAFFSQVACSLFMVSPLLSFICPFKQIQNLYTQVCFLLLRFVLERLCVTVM
The settings on record: protein: recombinant; tags: N-terminal GST; dsDNA, one strand shown. In outline:
as §1

Assay [16] has as its target T10, ETV2 (Homo sapiens, UniProt O00321 1-342).
T10 sequence: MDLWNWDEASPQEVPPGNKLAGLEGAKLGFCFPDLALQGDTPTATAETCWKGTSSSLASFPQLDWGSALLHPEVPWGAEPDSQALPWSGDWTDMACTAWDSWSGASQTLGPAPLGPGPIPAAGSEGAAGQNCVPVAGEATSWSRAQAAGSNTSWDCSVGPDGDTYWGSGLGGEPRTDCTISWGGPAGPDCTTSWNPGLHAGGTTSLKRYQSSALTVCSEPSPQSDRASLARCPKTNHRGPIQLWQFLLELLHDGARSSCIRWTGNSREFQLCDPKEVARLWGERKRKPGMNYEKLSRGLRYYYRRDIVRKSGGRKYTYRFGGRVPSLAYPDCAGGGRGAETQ
As to conditions: protein: recombinant; tags: N-terminal GST; dsDNA, one strand shown. In outline: as §1

Assay [17] has as its target T11, ELF3 (Homo sapiens, UniProt P78545 1-371).
T11 sequence: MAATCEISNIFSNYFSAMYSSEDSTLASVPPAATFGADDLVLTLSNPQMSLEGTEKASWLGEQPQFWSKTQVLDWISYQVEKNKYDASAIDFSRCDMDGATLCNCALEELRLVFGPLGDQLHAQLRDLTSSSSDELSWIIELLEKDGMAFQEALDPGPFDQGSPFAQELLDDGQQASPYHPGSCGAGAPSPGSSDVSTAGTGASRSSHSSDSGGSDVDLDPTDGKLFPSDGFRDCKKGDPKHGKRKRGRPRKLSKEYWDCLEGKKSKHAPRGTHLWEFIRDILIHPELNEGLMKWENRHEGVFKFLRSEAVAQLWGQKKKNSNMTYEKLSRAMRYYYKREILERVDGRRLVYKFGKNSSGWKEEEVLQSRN
The settings on record: protein: recombinant; tags: N-terminal GST; dsDNA, one strand shown. In short, it runs like this:
as §1

Assay [18] concerns the target ETV1 (Homo sapiens, UniProt P50549 1-477). As to conditions: protein: recombinant; tags: N-terminal GST; dsDNA, one strand shown. In outline: as §1

Chain of ELF4 (Q99607 whole entry): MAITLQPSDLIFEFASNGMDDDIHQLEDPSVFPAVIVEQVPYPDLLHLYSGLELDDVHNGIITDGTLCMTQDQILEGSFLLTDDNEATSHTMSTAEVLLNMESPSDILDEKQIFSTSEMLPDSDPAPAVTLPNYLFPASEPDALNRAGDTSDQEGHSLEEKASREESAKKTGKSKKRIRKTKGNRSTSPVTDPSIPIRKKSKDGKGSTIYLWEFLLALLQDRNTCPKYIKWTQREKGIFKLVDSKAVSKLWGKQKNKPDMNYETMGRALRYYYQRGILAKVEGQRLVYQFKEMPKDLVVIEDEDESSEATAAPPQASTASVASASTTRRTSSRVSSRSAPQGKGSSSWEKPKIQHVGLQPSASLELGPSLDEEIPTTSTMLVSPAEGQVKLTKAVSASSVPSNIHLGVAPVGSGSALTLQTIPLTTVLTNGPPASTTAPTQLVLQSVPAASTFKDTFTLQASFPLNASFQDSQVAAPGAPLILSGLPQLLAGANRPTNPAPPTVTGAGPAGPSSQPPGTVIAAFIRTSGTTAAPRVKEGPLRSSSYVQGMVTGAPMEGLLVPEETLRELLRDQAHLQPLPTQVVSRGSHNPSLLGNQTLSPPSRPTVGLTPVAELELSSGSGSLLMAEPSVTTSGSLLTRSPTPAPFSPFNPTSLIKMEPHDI
Chain of HSF1 (Q00613 whole entry): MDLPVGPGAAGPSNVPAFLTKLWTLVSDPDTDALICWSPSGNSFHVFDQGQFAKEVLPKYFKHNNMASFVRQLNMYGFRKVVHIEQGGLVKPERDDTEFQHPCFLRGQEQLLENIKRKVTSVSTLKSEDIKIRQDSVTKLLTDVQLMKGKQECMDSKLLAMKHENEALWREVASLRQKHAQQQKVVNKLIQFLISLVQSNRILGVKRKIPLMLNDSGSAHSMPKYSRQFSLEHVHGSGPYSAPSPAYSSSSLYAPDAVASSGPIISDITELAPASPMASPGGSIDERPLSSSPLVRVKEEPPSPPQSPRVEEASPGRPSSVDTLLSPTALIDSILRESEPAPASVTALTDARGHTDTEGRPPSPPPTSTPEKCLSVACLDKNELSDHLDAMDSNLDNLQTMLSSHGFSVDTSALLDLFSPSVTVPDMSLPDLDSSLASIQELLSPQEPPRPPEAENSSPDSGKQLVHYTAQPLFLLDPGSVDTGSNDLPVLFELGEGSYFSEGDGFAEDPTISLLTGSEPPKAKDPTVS
Chain of SPIB (Q01892 whole entry): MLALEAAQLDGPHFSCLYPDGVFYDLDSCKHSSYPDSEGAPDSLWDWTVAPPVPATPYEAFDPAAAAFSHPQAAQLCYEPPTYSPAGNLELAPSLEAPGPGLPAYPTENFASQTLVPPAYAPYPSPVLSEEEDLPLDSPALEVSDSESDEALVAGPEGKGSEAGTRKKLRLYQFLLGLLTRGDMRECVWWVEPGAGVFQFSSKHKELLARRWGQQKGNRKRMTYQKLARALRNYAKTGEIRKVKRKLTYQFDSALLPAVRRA
Chain of ELF1 (P32519 whole entry): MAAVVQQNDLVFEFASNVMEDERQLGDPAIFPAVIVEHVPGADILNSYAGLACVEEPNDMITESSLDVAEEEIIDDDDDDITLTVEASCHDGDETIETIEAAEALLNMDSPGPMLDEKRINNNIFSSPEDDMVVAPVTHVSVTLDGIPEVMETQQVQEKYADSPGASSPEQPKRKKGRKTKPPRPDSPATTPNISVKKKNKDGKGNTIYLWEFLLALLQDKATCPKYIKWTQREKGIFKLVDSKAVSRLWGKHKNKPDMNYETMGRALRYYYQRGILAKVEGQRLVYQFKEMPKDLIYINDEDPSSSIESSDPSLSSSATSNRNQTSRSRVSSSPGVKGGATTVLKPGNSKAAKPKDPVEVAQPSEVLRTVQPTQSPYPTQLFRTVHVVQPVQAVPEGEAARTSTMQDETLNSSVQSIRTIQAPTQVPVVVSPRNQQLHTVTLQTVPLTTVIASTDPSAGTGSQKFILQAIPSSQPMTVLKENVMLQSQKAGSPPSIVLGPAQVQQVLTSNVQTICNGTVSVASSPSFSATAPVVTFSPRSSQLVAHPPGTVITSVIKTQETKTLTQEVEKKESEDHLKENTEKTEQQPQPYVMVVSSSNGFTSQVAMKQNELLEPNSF
Chain of ETV5 (P41161 whole entry): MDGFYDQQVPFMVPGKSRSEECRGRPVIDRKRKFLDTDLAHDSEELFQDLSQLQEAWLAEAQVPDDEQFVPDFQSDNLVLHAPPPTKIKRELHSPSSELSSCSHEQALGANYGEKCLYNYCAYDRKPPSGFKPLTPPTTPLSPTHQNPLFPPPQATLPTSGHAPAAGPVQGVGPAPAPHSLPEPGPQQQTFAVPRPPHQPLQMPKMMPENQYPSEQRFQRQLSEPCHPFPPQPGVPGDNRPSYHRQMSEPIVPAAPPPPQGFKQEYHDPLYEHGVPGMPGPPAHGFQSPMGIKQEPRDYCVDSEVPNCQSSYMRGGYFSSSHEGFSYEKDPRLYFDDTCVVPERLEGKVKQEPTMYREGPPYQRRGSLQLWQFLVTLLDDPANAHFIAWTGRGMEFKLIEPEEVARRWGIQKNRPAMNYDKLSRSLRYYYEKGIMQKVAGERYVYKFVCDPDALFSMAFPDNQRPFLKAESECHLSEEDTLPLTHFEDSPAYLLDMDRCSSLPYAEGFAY
Chain of ETV1 (P50549 whole entry): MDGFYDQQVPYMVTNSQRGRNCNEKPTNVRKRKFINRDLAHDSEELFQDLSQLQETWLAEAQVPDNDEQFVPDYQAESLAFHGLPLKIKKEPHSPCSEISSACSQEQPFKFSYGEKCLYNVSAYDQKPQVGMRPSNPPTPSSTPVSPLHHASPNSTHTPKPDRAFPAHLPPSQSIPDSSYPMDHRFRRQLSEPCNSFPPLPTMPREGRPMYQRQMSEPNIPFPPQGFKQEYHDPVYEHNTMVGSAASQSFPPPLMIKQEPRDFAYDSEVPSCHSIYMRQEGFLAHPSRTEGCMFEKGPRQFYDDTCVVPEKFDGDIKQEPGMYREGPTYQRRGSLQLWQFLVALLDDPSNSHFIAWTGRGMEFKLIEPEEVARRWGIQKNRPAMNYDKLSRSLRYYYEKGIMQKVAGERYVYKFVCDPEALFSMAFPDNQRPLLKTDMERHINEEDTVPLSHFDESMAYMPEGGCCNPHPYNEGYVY

Take ACCATC: the binding signal in assay [1] is 1.18 fold enrichment (6-mer frequency, TF over GST control); in assay [2] it was 1.14 fold enrichment (6-mer frequency, TF over GST control); in assay [3], 1.19 fold enrichment (6-mer frequency, TF over GST control); in assay [4] it was 1.1 fold enrichment (6-mer frequency, TF over GST control); in assay [5], 1.21 fold enrichment (6-mer frequency, TF over GST control); in assay [6], 1.12 fold enrichment (6-mer frequency, TF over GST control). For the same sequence, the binding signal is 1.15 fold enrichment (6-mer frequency, TF over GST control) in assay [7]; 1.07 fold enrichment (6-mer frequency, TF over GST control) in assay [8]; 1.24 fold enrichment (6-mer frequency, TF over GST control) in [9]; 1.13 fold enrichment (6-mer frequency, TF over GST control) in assay [10]; 1.11 fold enrichment (6-mer frequency, TF over GST control) in [11]; 1.14 fold enrichment (6-mer frequency, TF over GST control) in [12]. The binding signal in [13] was 1.02 fold enrichment (6-mer frequency, TF over GST control); in [14], 1.12 fold enrichment (6-mer frequency, TF over GST control); in assay [15] it was 1.13 fold enrichment (6-mer frequency, TF over GST control); in assay [16], 1.06 fold enrichment (6-mer frequency, TF over GST control); in [17] it was 1.19 fold enrichment (6-mer frequency, TF over GST control); in assay [18], 1.03 fold enrichment (6-mer frequency, TF over GST control).
